# Assay outcomes: PubChem BioAssay, several laboratories
# Rev-erbA mod: modulates human Rev-erb alpha binding to DNA | P20393 | AID 1259318 | 0.79% of 370,000 active | Rev-erbα–FITC-DNA binding, fluorescence polarization, 90 min | activity, % at 10 µM;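 active = activity above about 14%, limit read from the data; passing the limit was not always enough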
# PG9 Ab binder: PG9 antibody binding by small molecule; TR-FRET gp120-PG9 antibody binding; inhibition, % at 6.7 µM; 0.43% of 360,000 active; AID 624416; in the data active = inhibition above about 8.5%
# aDG glyco up: alpha-DG glycosylation activation | Pro5-aDG cells, alpha-DG glycosylation AlphaScreen (IIH6); 0% Pro5, 100% B10-LARGE cell signal | activation, % at 10 µM | 0.22% of 360,000 active;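 active = activation of at least 8% versus controls, or a plate z-score of at least 8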;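 also: Pro5 are CHO cells carrying HIG-tagged alpha-DG that lacks glycosylation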
# EBNA-1 inhibitor: blocks EBNA-1 binding to DNA; EBNA-1 DNA binding, fluorescence polarization; inhibition, % at 14.8 µM; 0.34% of 300,000 active; in the data active = inhibition above about 28%
# NCF1 inh: inhibitors of human p47phox binding | inhibition, % at 24.7 µM | 0.53% of 220,000 active | p47phox/p22phox peptide binding, fluorescence polarization, 2 h | P14598;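 active = inhibition above about 30%, limit read from the data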
# Target sequence (P14598 whole entry, looked up): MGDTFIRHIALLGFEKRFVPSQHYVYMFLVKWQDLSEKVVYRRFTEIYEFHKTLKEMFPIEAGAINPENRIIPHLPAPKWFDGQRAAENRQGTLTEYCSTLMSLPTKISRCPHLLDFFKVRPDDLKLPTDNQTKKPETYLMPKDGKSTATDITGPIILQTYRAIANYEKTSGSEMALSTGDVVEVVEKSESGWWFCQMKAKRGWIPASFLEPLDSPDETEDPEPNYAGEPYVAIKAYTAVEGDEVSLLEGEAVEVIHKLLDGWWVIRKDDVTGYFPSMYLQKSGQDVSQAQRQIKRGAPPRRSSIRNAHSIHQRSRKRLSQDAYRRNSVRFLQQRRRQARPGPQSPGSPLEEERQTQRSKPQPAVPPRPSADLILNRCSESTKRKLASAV
# ZTA DNA inh: blocks Epstein-Barr virus ZTA, an EBNA-1 counter-screen; inhibition, % at 11 µM; ZTA-DNA binding, fluorescence polarization; AID 2234; 0.15% of 320,000 active; in the data active = inhibition above about 33%
# Target sequence (P03206 whole entry, looked up): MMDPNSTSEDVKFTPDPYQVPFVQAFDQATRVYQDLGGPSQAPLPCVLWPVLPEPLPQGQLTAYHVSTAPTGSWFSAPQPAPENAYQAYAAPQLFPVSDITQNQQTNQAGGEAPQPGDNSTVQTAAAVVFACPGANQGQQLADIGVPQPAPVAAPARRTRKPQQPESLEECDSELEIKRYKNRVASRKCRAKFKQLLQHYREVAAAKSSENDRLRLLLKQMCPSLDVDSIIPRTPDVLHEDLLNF
# Rev-erbA confirm: confirmation of modulators of human Rev-erb alpha DNA binding | shares compounds with Rev-erbA mod | Rev-erb alpha FITC-DNA binding, fluorescence polarization, 90 min | activation, % at 25 µM | 61% of 3,000 active;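 active = activation at or above a set limit, or at least 3 SD above the negative control mean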
# RORg DNA counter: RORgamma DNA-binding activity, dose-response counter-screen; shares compounds with Rev-erbA mod; 8% of 910 active; IC50, µM; purified RORgamma protein-FITC-DNA binding, fluorescence polarization;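 active = Compounds whose fitted half-maximal concentration for disrupting protein-DNA binding is below 10 micromolar; the record names Rev-erb in its text, so the target is in doubt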
# Hits are given with their value; n = inactive; x = no result shown. Rows were chosen to be rich in hits. Some 1.9% of all compounds tested hit in one or more screens of this group.
SMILES,Rev-erbA mod,PG9 Ab binder,aDG glyco up,EBNA-1 inhibitor,NCF1 inh,ZTA DNA inh,Rev-erbA confirm,others
CC(=O)c1cc(-c2ccc(-c3ccccc3)c(F)c2)c(=O)n2c1CCC2,n,x,x,x,x,x,x,
C[C@@H]1CCN(C2CC2)S(=O)(=O)c2ccc(N3CCC[C@H]3CO)cc2O1,n,x,x,x,x,x,x,
O=c1c2ccc(F)cc2nc2sc(Nc3ccc4c(c3)CCC4)nn12,74,x,x,x,x,x,n,
O=C(CN1C(=O)CCSc2ccccc21)Nc1cccc(Cl)c1F,n,x,x,x,x,x,x,
COc1ccc(NC(=O)c2sc3nc(N4CCOCC4)c4c(c3c2N)CC(C(C)C)OC4)c(OC)c1 (stereo not given),n,n,n,n,x,n,x,
Cc1ccc(C)c2nc(SCC(=O)N3CCCc4ccccc43)c(C#N)cc12,61,n,n,n,n,n,72,RORg DNA counter=n
O=C(NCCC(c1ccccc1)c1ccccc1)c1cnc2sccn2c1=O,26.3,n,n,n,n,n,n,
O=C(Nc1ccc2ccccc2c1)NC1CCCCN(Cc2ccc(Cl)cc2)C1=O (stereo not given),n,x,x,x,x,x,x,
O=C(Nc1ccc2c(c1)OCO2)C1COc2ccccc2O1 (stereo not given),n,n,n,n,n,n,x,
O=S1(=O)c2ccc(Br)cc2OC[C@@H](c2ccccc2)N1Cc1cn(Cc2ccccc2)nn1,n,x,x,x,x,x,x,
O=S(=O)(c1ccccc1)c1nnn2c1nc(NC1CCN(Cc3ccccc3)CC1)c1cc(Cl)ccc12,25,n,n,n,x,n,n,
CCCCC(C(=O)NC1CCCC1)N(Cc1ccccc1)C(=O)c1snc(C(N)=O)c1N (stereo not given),22,n,n,n,x,n,n,
O=C(C1=NN[C@@H]2C(=O)N(Cc3ccccc3)C(=O)[C@H]12)c1ccc([N+](=O)[O-])cc1,15.9,n,n,n,n,n,n,
Cc1ccc(Cl)cc1N1CCN(S(=O)(=O)c2ccc(-c3ccc(=O)[nH]n3)o2)CC1,135,n,n,n,x,n,138,RORg DNA counter=n
O=C(Oc1coc(CSc2ncccn2)cc1=O)c1ccc([N+](=O)[O-])cc1,n,x,x,x,x,x,x,
CC(C)CCSc1nc(N)c(C#N)cc1C#N,104.2,n,n,n,n,n,96.3,RORg DNA counter=n
O=C(CNC(=O)c1ccco1)OCc1ccc(C(=O)Oc2ccccc2)cc1,n,n,n,n,n,n,x,
COc1ccc2nc(SCC(=O)Nc3ccc4sc(C)nc4c3)c(C#N)cc2c1,91.6,n,n,n,n,n,123.2,RORg DNA counter=n
C[n+]1cc(C(=O)N2CCCCC2)ccc1/C=C/c1c[nH]c2ccccc12,74.7,n,n,n,n,n,57.6,RORg DNA counter=n
CCOc1ccc(NC(=O)c2sc3nc(N4CCOCC4)c4c(c3c2N)CC(C)(C)OC4)cc1,33.4,n,n,n,x,n,n,
C[C@@H](CCCCC1(C)OCCO1)CCC(=O)N(c1ccccc1)c1ccccc1,n,x,x,x,x,x,x,
COc1ccc(NC(=O)COc2ccc(Br)cc2)c(OC)c1,n,n,n,n,x,n,x,
CCN1C(=O)c2cccc3c(S(=O)(=O)N4CCC(C)CC4)ccc1c23,n,n,n,x,x,n,x,
C1COC(NC(C2CC2)C2CC2)=N1,16.7,n,n,n,n,n,n,
CC(=O)Nc1cccc(NC(=O)CSc2nc(C)c(C)c(C)c2C#N)c1,n,n,n,n,n,n,x,
SMILES,Rev-erbA mod,PG9 Ab binder,aDG glyco up,EBNA-1 inhibitor,NCF1 inh,ZTA DNA inh,Rev-erbA confirm,others
O=c1c([N+](=O)[O-])c(Cl)c2ccccc2n1Cc1ccccc1,n,x,x,x,x,x,x,
Cc1ccc(NC(=O)Cn2nnc(-c3ccncc3)n2)cc1C,n,x,x,x,x,x,x,
CCc1ccccc1NC(=O)NC1CC2CCC(C1)N2Cc1cccs1 (stereo not given),n,n,n,n,n,n,x,
N#CC(C(=O)NCCc1ccccc1)c1nc2ccccc2nc1N1CCCCC1 (stereo not given),36,n,n,n,n,n,n,
CN(C)c1ccc(C=Cc2nccc3ccccc23)cc1,303,n,n,x,x,x,346,RORg DNA counter=n
N#Cc1ccsc1NC(=O)COC(=O)c1ccc(Br)o1,n,n,n,x,x,x,x,
COc1ccc(CN(CC#Cc2ccc(C)cc2)C(N)=NC(=O)CCc2ccccc2)c(OC)c1,n,x,x,x,x,x,x,
O=C(Nc1ccc(OC(F)(F)F)cc1)Nc1c(-c2ccc(F)cc2)nc2ncccn12,n,x,x,x,x,x,x,
CN=c1sc(C(=O)Nc2ccccc2)c(C)n1C,n,n,n,n,n,n,x,
O=c1c2ccccc2nc2sc(Nc3cccc(Cl)c3)nn12,127,n,n,x,x,n,88,RORg DNA counter=n
COc1ccccc1NC(=O)c1sc2ncn(Cc3cccc(C)c3)c(=O)c2c1C,54.6,n,n,n,n,n,54.3,RORg DNA counter=1.05
CCOC(=O)C1=C(C#N)C(C(=O)OCC)c2ncccc21 (stereo not given),34,n,n,x,x,x,22,
O[C@@H]1COC2C1OC[C@@H]2O (stereo not given in full),n,x,x,x,x,x,x,
CCOC(=O)c1c(-c2ccc(C)cc2)csc1NC(=O)c1cccc(N2C(=O)CCC2=O)c1,26.1,n,n,n,n,n,n,
CCc1cc2c(C)cc(C)cc2nc1SCC(=O)Nc1cc(C)on1,97,n,n,n,n,n,19,
CN1C(=O)CC(C)(c2ccccc2)C1=O (stereo not given),n,x,x,x,x,x,x,
CCOC(=O)[C@@]12CN(C(=O)OC(C)(C)C)CC=C1N(Cc1ccc(OC)cc1)C(=O)[C@H]2CC(=O)NCc1cccs1,n,x,x,x,x,x,x,
CCOC(=O)c1c(C2CC2)csc1NC(=O)COC(=O)c1cnc(Cl)c(Cl)c1,81,n,n,n,n,n,80,RORg DNA counter=n
COc1ccc(C2c3ccc4ccccc4c3Oc3ncn(CCCO)c(=N)c32)cc1 (stereo not given),n,n,n,n,n,n,x,
O=C(COc1ccccc1)N/N=C/c1ccc([N+](=O)[O-])o1,n,n,n,n,n,n,x,
O=C(N/N=C\c1ccc(CNS(=O)(=O)c2ccccc2)o1)C(=O)Nc1ccc(F)cc1,n,n,n,n,n,n,x,
CS(=O)(=O)Nc1ccc(-c2ccc(/C=C3\SC(N)=NC3=O)o2)cc1,44,n,n,n,x,n,33,RORg DNA counter=n
COc1ccccc1N(C)S(=O)(=O)c1ccc(Cl)c(C(=O)OCc2c(C)noc2C)c1,18,n,n,n,n,n,n,
COC(=O)c1ccc2nc(-c3ccc(F)cc3)c(Cc3ccccc3C(F)(F)F)n2c1,21,n,n,x,x,x,n,
O=C(Nc1ccc(F)cc1F)C1CCN(c2nnc(-n3cccc3)s2)CC1,n,x,x,x,x,x,x,
O=C(CSc1nnc(-c2cnccn2)n1-c1ccccc1)Nc1ccc2c(c1)OCCO2,n,x,x,x,x,x,x,
COc1ccc(NC(=O)c2sc3ncn(CC(=O)N4CCN(c5ccccn5)CC4)c(=O)c3c2C)c(OC)c1,47.7,n,n,n,x,n,n,
